Source: PubChem
Most compounds without a hit are left out; they make up all but 3.3% or so of the library.
Jurkat NFkB inh: inhibitors of induced NF-kB luciferase reporter, primary screen, TCR NF-kB activation inhibitor project, cell-based, luminescence, uHTS; Jurkat, PMA/ionomycin-induced NF-kB luciferase reporter; inhibition, % at 4 µM; 0.53% of 330,000 active; AID 435003, 2010; in the data active = inhibition above about 50%
SMARCA2 activ: SMARCA2 (BRM) function activators, primary screen, cell-based, luminescence, high throughput; 1% of 370,000 active; activation, % at 9.1 µM; MG213 cells, MMTV-luciferase reporter, dexamethasone, overnight; in the data active = activation above about 7.8%
697 NFkB inh: inhibitors of PMA/ionomycin-induced NF-kB reporter, 697 cells, primary screen, B-cell NF-kB inhibitor project, cell-based, luminescence, uHTS. 697 B-cell NF-kB luciferase reporter, 16 h. inhibition, % at 4 µM. 0.33% of 330,000 active. AID 435022, 2010; in the data active = inhibition above about 35%
Gli-Sufu antag: Gli-Sufu pathway antagonists, primary screen, luciferase luminescence, Sufu-KO-LIGHT cells, uHTS; Sufu-KO-LIGHT fibroblasts, Gli luciferase reporter luminescence; inhibition, % at 5 µM; 0.74% of 340,000 active; AID 588413, 2011;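 active = inhibition above about 55%, limit read from the data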
esBAF inh: Bmi1 luciferase reporter increase in mESCs, primary screen, esBAF inhibitor project, mouse ES cells, Bmi1 luciferase knock-in, single point; 24 h; 100% = twice the neutral-well signal; reporter increase, % at 12.5 µM; 2% of 350,000 active; AID 602393, 2012; in the data active = activation above about 40%;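 also: a rise in the Bmi1 reporter signal indicates esBAF inhibition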
Jurkat NFkB conf: PMA/ionomycin-induced NF-kB reporter inhibitors, Jurkat retest, confirmation, T-cell NF-kB inhibitor project, cell-based, luminescence, single concentration; shares compounds with Jurkat NFkB inh; Jurkat NF-kB luciferase, 16 h; inhibition, % at 4 µM; 27% of 2,700 active;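 active = inhibition reaching about 45% at 4 µM in either replicate, limit read from the data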
697 NFkB conf: PMA/ionomycin-induced NF-kB reporter inhibitors, 697 retest, confirmation, B-cell NF-kB inhibitor project, cell-based, luminescence, single concentration; 697 B-cell NF-kB luciferase, 16 h; shares compounds with 697 NFkB inh; inhibition, % at 4 µM; 35% of 2,000 active; in the data active = inhibition mostly above about 28%, no sharp cut-off; inactive = mostly below about 22%
SMARCA2 conf: SMARCA2 (BRM) function activators, confirmation, cell-based, luminescence, triplicate | AID 652260, 2013 | activation, % at 9.1 µM | 30% of 3,500 active | shares compounds with SMARCA2 activ | MG213 cells, MMTV-luciferase with dexamethasone, overnight; MG213 cells expressing E1A, Rb sequestered; DMSO wells 0%, reference activator 100%;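 active = activation above its plate's cutoff, the mean activation of tested wells plus 3 SD, cut at about 7.9% in these data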
GAL4-VP16 Luc: GAL4-VP16 luciferase reporter activation, counter-screen for SMARCA2 (BRM) activator project, cell-based, pG5luc, luminescence, high throughput. activation, % at 9.1 µM. 41% of 3,500 active. HEK293 GAL4-VP16 pG5luc reporter; scaled: DMSO wells 0%, SAHA wells 100%. shares compounds with SMARCA2 activ;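 active = activation above the solvent-only control well mean plus 3 SD, averaged across control plates, cut at about 5.2% in these data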
Hits are given with their value; n = inactive; u = inconclusive; x = no result shown.

SMILES	Jurkat NFkB inh	SMARCA2 activ	697 NFkB inh	Gli-Sufu antag	esBAF inh	Jurkat NFkB conf	SMARCA2 conf	GAL4-VP16 Luc	others
Cc1cc(NC(=O)CSc2nc3c(sc4ccccc43)c(=O)n2CCCN2CCOCC2)n[nH]1	59.1	20.4	37.7	n	n	59.2	35.5	n	697 NFkB conf=n
Cc1ccc(/C=C2/CCc3c([nH]c4ccccc34)C2=O)cc1	n	8.2	n	n	n	n	n	10.6	697 NFkB conf=n
Cc1ccc(-c2csc(NC(=O)c3ccc(C)o3)n2)cc1	n	n	n	n	x	x	x	x
Nc1ccccc1-c1nnc(-c2ccc(-c3ccccc3)cc2)o1	n	9.2	n	n	n	n	13.9	11.1
COc1ccc(OC)c(-c2nnc3n2N=C(c2ccc(OC)c(OC)c2)CS3)c1	57.7	11.6	n	n	n	n	33.5	16.6
N#C/C(=N\Nc1ccc(F)cc1)C(=N)N1CCCCCC1	n	12.0	n	n	n	n	14.8	19.2
COc1ccc(C(=O)CN2Cc3ccccc3C2=N)cc1	n	12	n	n	x	n	8.3	6.1
O=[N+]([O-])c1ccc(N=Nc2ncc[nH]2)cc1	81.7	8.0	n	n	n	n	n	6.9
CCCNC(=O)C[C@@H]1C[C@H]2c3cc(NC(=O)NC4CCCCC4)ccc3O[C@H]2[C@@H](CO)O1	x	x	x	x	n	x	x	x
C[C@H](CO)N1C[C@H](C)[C@@H](CN(C)S(C)(=O)=O)Oc2ccc(NC(=O)C3CCCCC3)cc2CC1=O	x	x	x	x	n	x	x	x
Cc1cc(C)n2nc(C(=O)Nc3ccc4c(c3)OCO4)cc2n1	n	11.2	n	n	n	n	18.4	9.7
CCCc1c(NC(=O)Nc2ccc(Cl)cc2Cl)cnn1-c1ccccc1	n	n	n	n	x	x	x	x	697 NFkB conf=n
CO[C@H]1CN(C)C(=O)c2ccc(NC(=O)c3cccc(F)c3)cc2OC[C@H](C)N(C)C[C@H]1C	x	x	x	x	n	x	x	x
CCC(=O)Nc1ccc2c(c1)C(=O)c1ccccc1C2=O	n	n	n	n	u	n	x	x
OCCCNc1c2ccccc2nc2ccccc12	84.0	18.9	n	n	n	n	145.2	n
CCN1CCN(c2ccc(S(=O)(=O)N3CCCCC3)cc2NC(=O)/C=C/c2ccc([N+](=O)[O-])cc2)CC1	51.9	14.8	n	n	n	n	23.1	n
COC(=O)C1C(=O)c2c([nH]c(C(=O)OC3CCCC3)c2C)CC1C (stereo not given)	n	8.2	n	n	75.6	n	n	8.4
Clc1ccc(OCc2nc(-c3ccccn3)no2)c(Br)c1	n	n	n	n	n	n	x	x
COCC(=O)N1[C@@H]2c3ccc(/C=C/c4ccccc4)c(=O)n3C[C@H]1[C@H](CO)[C@H]2C(=O)N1CCCCC1	x	x	x	x	n	x	x	x
Cc1ccn(-c2ccc(NC(=O)c3cccs3)cc2)n1	n	8.0	n	n	n	n	9.0	7.9
CC(=NNC(=S)Nc1ccc(C)cc1)c1ccccn1	x	n	x	n	n	x	x	x
CC(C)(C)c1ccc(/C=N/NC(=O)c2ccccn2)cc1	n	9.8	n	n	x	n	n	9.0
CNc1ccc(/C=C(\C#N)c2ccccn2)cc1[N+](=O)[O-]	n	13.3	n	n	74.0	n	13.2	8.0
O=C(/C=C/c1ccc(Cl)cc1Cl)N1CCc2ccccc21	n	8.7	n	n	x	n	8.3	8.6
COc1cc(SC)ccc1C(=O)Nc1ccc(C)cc1C	n	8.1	n	n	x	n	13.2	14.3
SMILES	Jurkat NFkB inh	SMARCA2 activ	697 NFkB inh	Gli-Sufu antag	esBAF inh	Jurkat NFkB conf	SMARCA2 conf	GAL4-VP16 Luc	others
CC(C)C(=O)Nc1ccc2nn(-c3ccccc3)nc2c1	n	9.4	n	n	n	n	n	20	697 NFkB conf=n
Clc1ccccc1-c1nnc(-c2cccnc2)o1	n	n	n	n	n	x	x	x
COc1ccc(NC(=O)Nc2ccc3c(c2)C(=O)N([C@@H](C)CO)C[C@@H](C)[C@H](CN(C)C)O3)cc1	x	x	x	x	n	x	x	x
CCOc1ccc2nc(NC(=O)Nc3cccs3)sc2c1	n	n	n	n	n	n	x	x
C=CCNC(=O)c1ccc(-c2nc(-c3ccccc3)cs2)cc1	n	n	n	n	x	x	x	x	697 NFkB conf=n
COc1ccc(N/C=C/C(=O)c2ccc(Cl)cc2)cc1	n	n	n	n	x	n	x	x
Cc1ccc2nc(-c3ccc(NC(=O)Cc4cccs4)cc3)[nH]c2c1	n	n	n	n	n	n	x	x
O=C(N[C@@H]1CC[C@H](CCNC(=O)C2CCC2)O[C@@H]1CO)c1ccncc1	x	x	x	x	n	x	x	x
CCN(CC)c1nc(C)nc2c1sc(=S)n2C	n	n	n	n	x	x	x	x
CCn1c(/C=C/c2ccccc2)nc2ccccc21	n	9.2	n	n	n	n	10.7	10.7
COc1ccc(-c2cc(-c3cc(C)ccc3O)[nH]n2)cc1	77.4	16.4	n	n	x	n	17.5	5.8
CCNC(=O)Nc1ccc2c(c1)C(=O)N(C)[C@H]1CC[C@@H](CC(=O)Nc3ccccc3)O[C@@H]1CO2	x	x	x	x	n	x	x	x
O=C(c1ccccc1)c1cnc(-c2ccc(Cl)cc2)s1	n	14.3	n	n	n	n	n	6.9
CC(C)(C)c1ccc(/C=C2\SC(=O)N(CCNC(=O)c3cccc(S(=O)(=O)N4CCOCC4)c3)C2=O)cc1	n	x	n	n	x	x	x	x	697 NFkB conf=n
COc1cc2ccccc2cc1C(=O)Nc1ccc(C)cn1	n	n	n	n	u	n	x	x
CC(=O)Nc1ccc(-c2nc3cc(Cl)ccc3o2)cc1	n	n	n	n	n	n	x	x
COc1cccc(C(=O)Nc2cccc(OC(C)=O)c2)c1	n	n	n	n	n	x	x	x
COc1cc(/C=N/N(C)c2ccccc2)ccc1O	n	9.3	n	n	n	n	n	9.9
